Source: PubChem BioAssay (National Center for Advancing Translational Sciences (NCATS))
D1 PAM: enhances dopamine response at the human D1 receptor; potentiation, % at 10 µM; HEK293 TREx D1 cells, calcium flux, dopamine EC20 potentiation; 360,000 tested, 0.036% active; P21728; in the data active = potentiation above about 30%; also: 0% is about no effect
D1 agonist: agonists of human D1 dopamine receptor; HEK293 T-REx D1 cells, calcium flux, agonist mode; activation, % at 2 µM; 360,000 tested, 1% active; AID 504660; in the data active = activation above about 30%; also: 0% is about no effect
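Agonism was scored from calcium flux recorded over 180 s (1 read/s) after pintool compound addition, following a 10-cycle baseline. Cells were inducible force-coupled HEK293 TREx D1, plated overnight at 30 C and loaded with no-wash calcium dye.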
TRPV1 ag: activates the human vanilloid receptor TRPV1. TRPV1-expressing cells, Fluo-8 calcium influx, agonist mode. 320,000 tested, 0.19% active. activation, % at 8.33 µM. Q8NER1; in the data active = activation above about 80%; inconclusive = between about 30% and that limit; also: 0% is about no effect
Target sequence (Q8NER1 whole entry, looked up): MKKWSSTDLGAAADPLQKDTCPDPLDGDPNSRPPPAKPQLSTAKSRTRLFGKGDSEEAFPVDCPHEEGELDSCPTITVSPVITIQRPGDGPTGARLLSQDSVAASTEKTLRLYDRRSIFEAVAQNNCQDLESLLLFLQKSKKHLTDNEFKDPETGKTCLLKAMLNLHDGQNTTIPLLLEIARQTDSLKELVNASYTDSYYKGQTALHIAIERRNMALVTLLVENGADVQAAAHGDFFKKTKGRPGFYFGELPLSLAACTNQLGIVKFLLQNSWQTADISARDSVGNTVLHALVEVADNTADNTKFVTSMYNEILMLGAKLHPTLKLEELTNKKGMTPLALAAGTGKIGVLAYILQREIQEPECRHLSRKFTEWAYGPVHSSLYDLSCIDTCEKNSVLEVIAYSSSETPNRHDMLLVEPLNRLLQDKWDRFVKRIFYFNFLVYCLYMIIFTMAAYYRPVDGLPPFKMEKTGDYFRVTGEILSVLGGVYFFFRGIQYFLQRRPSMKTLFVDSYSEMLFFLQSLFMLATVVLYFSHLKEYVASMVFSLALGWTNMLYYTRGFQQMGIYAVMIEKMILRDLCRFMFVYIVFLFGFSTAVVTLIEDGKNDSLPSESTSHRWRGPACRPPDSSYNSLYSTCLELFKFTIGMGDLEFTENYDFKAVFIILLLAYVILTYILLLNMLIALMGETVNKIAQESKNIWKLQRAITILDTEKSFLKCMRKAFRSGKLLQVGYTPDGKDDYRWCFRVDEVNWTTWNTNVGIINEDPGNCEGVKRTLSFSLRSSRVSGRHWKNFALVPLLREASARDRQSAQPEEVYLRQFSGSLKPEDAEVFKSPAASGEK
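TRPV1-expressing cells were cultured overnight at 35.5C and loaded with Fluo-8 calcium dye for 40 to 90 min at room temperature. After a 10 s baseline, compound was added and calcium influx was read kinetically for 3 min (ex 480/em 520 nm).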
D1 antag: blocks dopamine activation of the human D1 receptor; P21728; HEK293 TREx D1 cells, calcium flux, dopamine EC80; stronger effect = lower value; activity change, negative = inhibition, % at 10 µM; 360,000 tested, 3.2% active; AID 504652; in the data active = activity change below about -30%; also: % is scaled to controls: 0 for no effect and ±100 for the full control effect
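Using tetracycline-induced force-coupled D1 Hek293 cells and a calcium dye, signals were followed for 180 s after compound, then for 180 s after EC80 dopamine, to detect inhibitors.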
TRPV1 PAM: potentiators of human vanilloid receptor 1 (TRPV1); TRPV1-expressing cells, Fluo-8 calcium influx, capsaicin EC20 potentiation; potentiation, % at 8.33 µM; 320,000 tested, 0.02% active; AID 540277; in the data active = potentiation above about 80%; inconclusive = between about 30% and that limit; also: 0% is about no effect
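Cells expressing TRPV1 were dye-loaded with Fluo-8 and read kinetically: 10 s baseline, 3 min after compound (agonist portion), then 2 min after EC20 capsaicin (allosteric enhancer portion). Calcium-bound dye fluorescence at 480/520 nm.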
* marks the source's active call; other numbers are inactive results; ? = inconclusive; / = no result shown; ! = not active in a repeat. Rows were chosen to be rich in hits. Some 4.2% of all compounds tested hit in one or more screens of this group.

SMILES	D1 PAM	D1 agonist	TRPV1 ag	D1 antag	TRPV1 PAM
Cc1cc(C)cc(OCC(=O)N2N=C(C(F)(F)F)CC2(O)C(C)(C)C)c1 (stereo not given)	-6	34*	3	-12	0
COc1cccc(CNC(=O)c2cccc(NC3=NC4CS(=O)(=O)CC4S3)c2)c1 (stereo not given)	-1	4	0	3	-2
O=C(CSc1ncc2c(n1)-c1cc(Cl)ccc1N(Cc1ccccc1)S2(=O)=O)NCc1ccccc1	1	2	/	-3	/
O=c1oc2c3c(ccc2c2ccccc12)OCN(Cc1ccccc1Cl)C3	0	2	/	2	/
FC(F)(F)c1cccc(NC(=S)N2CCN(c3cccc(C(F)(F)F)c3)CC2)c1	-6	2	22	-7	-12
Cc1c(Cl)cccc1NC(=O)Cn1nc(C)c2sc3ccccc3c2c1=O	0	2	/	-15	/
COc1cc(N)c(Cc2nccc3cc(OC)c(OC)cc23)cc1OC	3	0	-1	-6	-2
CCc1ccccc1NC(=O)CN1C(=O)CCc2cc(S(=O)(=O)N3CCCCC3)ccc21	1	0	/	18	/
CCc1ccc(Cn2nnc(C(=O)Nc3ccc(OC)cc3OC)c2N)cc1	/	33*	4	14	2
CSc1cccc(CN2CCC(CO)(Cc3cccc(C(F)(F)F)c3)CC2)c1	-1	41*	?	13	-23
COc1ccc(S(=O)(=O)N(CC(=O)NC2CC2)c2ccc(C)cc2)cc1	6	2	4	0	-1
COc1ccc(Cc2nc3ccc(C(=O)N(C)CCCN4CCOCC4)cc3o2)cc1	-3	4	2	-49*	3
Cc1ccc(CNC(=O)c2ccc(CSCc3ccccc3Cl)o2)cc1	-2	12	/	-3	/
Cc1ccc(-n2ncc(C(=O)Nc3ccc(Cl)cc3)c2C2CCNCC2)cc1C	3	2	?	-44*	7
O=C(CSc1nnnn1-c1ccc2c(c1)OCO2)NCc1ccccc1	-9	3	2	-18	-36
Cc1cc2c(cc1NS(=O)(=O)c1ccc(NC(=O)CC(C)C)cc1)n(C)c(=O)c(=O)n2C	-6	-1	/	-20	/
CCn1c(=O)n(-c2ccc3c(c2)OCO3)c2nc(-c3ccc(C(C)C)cc3)nc(C(N)=O)c21	-1	2	/	19	/
CCCOC(=O)CSc1nnc2ccc3ccccc3n12	-2	2	/	3	/
Cc1ccccc1-n1cnc2cc(NCc3cccs3)ccc21	-10	6	19	-37*	-15
Cc1cc(C)nc(/N=C(\N)Nc2ccc(OCCC(C)C)cc2)n1	-6	86*	6	-45*	-28
C=CCSc1nnc(CSc2nc3sc4c(c3c(=O)[nH]2)CCCC4)n1-c1ccccc1	2	1	14	7	-7
COc1ccc(/C=C/C(=O)Nc2cccc(C(C)=O)c2)cc1	-4	4	?	-40*	-22
NC(=O)[C@@H]1CCCNc2c(I)cc([N+](=O)[O-])cc2C(=O)N[C@@H](CCCN=C(N)N)C(=O)N[C@@H](CCCN=C(N)N)C(=O)N1	-4	0	-4	-39*	?
c1ccc(CCN2CCN=C2Nc2ccccc2)cc1	-6	19	4	-12	1
CN1CCN(c2ccc(NC(=O)c3ccccc3Br)cc2)CC1	-16	3	-2	0	7
SMILES	D1 PAM	D1 agonist	TRPV1 ag	D1 antag	TRPV1 PAM
CCc1cccc(C)c1NC(=O)c1cccnc1	-5	3	0	-32*	15
FC(F)Sc1ccc(NC(=S)N2CCN(c3ccccn3)CC2)cc1	-6	11	4	-34*	-16
Cc1ccc(NC(=S)NC2CC3CCC(C2)N3Cc2ccco2)c(C)c1 (stereo not given)	-7	6	-3	-43*	9
Clc1ccccc1OCCN1CCC(Cc2ccccc2)CC1	-13	30	1	-42*	6
O=C(COCc1ccccc1)N[C@@H](Cc1ccc(O)cc1)C(=O)O	-3	-3	1	-36*	?
O=C(CSc1nc(-c2ccc(F)cc2)cc(C(F)(F)F)n1)NCCc1ccccc1	-4	44*	/	-8	/
O=C(Cn1cc2c(n1)CCCCC2)N1CCc2ccccc21	-6	-1	5	-76*	10
O=[N+]([O-])c1ccc(Sc2ccccn2)nc1	6	2	-8	-68*	0
Cc1ccc(NC(=O)CCCSc2nc3ccccc3[nH]2)cc1	-1	1	?	-33*	2
COc1ccc(NC(=O)C2CC(c3c(F)cccc3Cl)=NO2)cc1 (stereo not given)	-3	5	6	-15	1
COc1cccc(CNC(=O)CSc2nc3ccccc3nc2Cc2ccc(C)cc2)c1OC	-2	4	/	5	/
CCOCCCN(C(=O)Nc1ccc(Cl)cc1)C1CCN(C(C)=O)CC1	0	0	/	-30*	/
O=C(O)c1ccccc1-c1nc(-c2ccccc2)c(-c2ccccc2)[nH]1	-3	-1	-2	4	11
CC(NC(=O)Nc1cccnc1)(C(F)(F)F)C(F)(F)F	-5	2	?	10	-21
CC1CCN(c2ccc3c(c2)S(=O)(=O)c2cccc(C(=O)NCc4cccc(F)c4)c2C3=O)CC1	-4	188*	?	13	3
O=C(CCc1nnc2n(Cc3ccccc3Cl)c(=O)c3ccccc3n12)Nc1ccccc1	1	1	/	-10	/
COc1cccc(Cn2c(=O)n(-c3ccc(Br)cc3F)c(=O)c3sc4ccccc4c32)c1	7	7	/	-6	/
CCOC(=O)c1c(NC(=O)C(C)Sc2cn(CCNC(=O)c3ccc(OC)cc3)c3ccccc23)sc2c1CCC2 (stereo not given)	0	-1	/	4	/
CCOC(=O)[C@H]1[C@H]2COc3ccc(C)cc3[C@@H]2N2C(=O)c3cc(F)c(F)cc3NC(=O)[C@@]12C	-4	2	81*	4	5
COc1cccc(/C=N/NC(=O)c2[nH]c(C)c(C(=O)N/N=C/c3cccc(OC)c3)c2C)c1	-13	2	0	-41*	3
CCOc1ccc(NC(=O)[C@H]2O[C@@H]3OC(C)(C)O[C@@H]3[C@H]3OC(C)(C)O[C@H]32)cc1	0	0	/	-5	/
CCOC(=O)c1c(NC(=O)c2cc(=O)c3c(C)cc(C)cc3o2)sc(C(C)=O)c1C	0	5	/	-7	/
CCOC(=O)c1cccc(NC(=O)CC2C(=O)N(c3ccc(Cl)cc3)C(=O)N2C2CCCC2)c1 (stereo not given)	-2	13	/	-3	/
CCOCCCNC(=O)CCc1nnc2ccc(N3CCCCC3)nn12	5	1	-3	-31*	1
CCC(NC(=O)COC(=O)C1CC2CCCC(C1)C2=O)c1ccc(Br)cc1 (stereo not given)	-6	5	20	-56*	-19
CC1CN(C(=O)CCC(=O)NCc2cccc(Cl)c2)c2ccccc2S1 (stereo not given)	-8	4	/	-32*	/
